Screens deposited in PubChem by National Center for Advancing Translational Sciences (NCATS).
A selection: hits, their analogues and other compounds. The true share with any hit is near 11%.
Pf growth 96h – P. falciparum growth inhibition at 96 hour, primary screen for plastid delayed-death inhibitors; P. falciparum luciferase reporter growth, 96 h; AID 504834; actives 6.9% (n = 320,000); Potency, µM (top dose mostly 28.7 µM), inactives show at the highest dose activity change, negative = inhibition, usual class: inhibitors
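Luminescence readout: decreased luciferase signal marks inhibited growth of reporter-expressing P. falciparum in infected red cells (2% hematocrit, 0.05% parasitemia final), exposed to compound two generations (96 h, 37 C, 5% CO2).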
AMA1 RON2 block – inhibitors of Plasmodium falciparum AMA1-RON2 interaction | AlphaScreen AMA1-biotinylated RON2 peptide binding | Potency, µM (doses to about 58.2 µM), for inactives: at the highest dose activity change, negative = inhibition, most hits filed as inhibitors | actives 0.2% (n = 360,000) | AID 720542;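 note: 0% = vehicle wells and -100% = peptide control; nearly all actives have a fitted effect of over 45% in size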
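AMA1 (3D7) with his tag at 25 nM final met compounds first, then biotinylated RON2 peptide at 25 nM; detection used donor plus acceptor beads, 10 µg/mL apiece, read by AlphaScreen after 30 min at room temperature.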
HCV inh – blocks hepatitis C virus; Huh7.5.1 HCVcc-Cre infection, luciferase reporter, 44 h; Potency, µM (top dose mostly 41.8 µM), for the others: at the top dose activity change, negative = inhibition, most hits filed as inhibitors; actives 3.4% (n = 340,000); AID 651820
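Infectious HCVcc-Cre (~0.5 moi) was added to cells just after compound, with cells seeded 4 h earlier at 1,000 per well. Luciferase activity after 44 h culture reported infection; substrate was incubated 15 min at room temperature before reading.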
AmpC detergent – AmpC beta-lactamase inhibition with detergent present | AID 485294 | AmpC hydrolysis of nitrocefin, absorbance 480 nm, 0.01% Triton | P00811 | Potency, µM (doses to about 114 µM), for the others: top-dose activity change, negative = inhibition, hits mostly inhibitors | actives 0.041% (n = 370,000);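 note: 0% = no-compound wells and -100% = no-enzyme wells; nearly all actives have a fitted effect of over 25% in size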
Target sequence (P00811 whole entry, looked up): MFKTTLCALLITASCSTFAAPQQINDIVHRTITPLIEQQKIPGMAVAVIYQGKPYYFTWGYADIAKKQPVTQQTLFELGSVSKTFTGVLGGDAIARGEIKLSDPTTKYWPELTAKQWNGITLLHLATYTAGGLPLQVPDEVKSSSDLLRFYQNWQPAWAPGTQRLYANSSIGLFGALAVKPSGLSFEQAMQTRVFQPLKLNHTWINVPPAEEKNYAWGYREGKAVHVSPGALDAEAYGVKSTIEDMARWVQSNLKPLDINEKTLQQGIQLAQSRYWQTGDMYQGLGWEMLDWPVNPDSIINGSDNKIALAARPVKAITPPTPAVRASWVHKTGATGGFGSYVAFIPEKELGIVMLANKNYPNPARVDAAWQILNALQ
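20 mM phosphate pH 7.0 + 0.01% (detergent screen) or 0.0001% Triton X-100; 5.3 nM AmpC reagent; cpd preinc 15 min RT; nitrocefin (800 uM stock) to start; A480 q20 s × 4 min; Activity was normalised to no-enzyme and no-compound control wells.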
AmpC inh no detg – AmpC beta-lactamase inhibition without detergent; actives 0.52% (n = 330,000); AmpC nitrocefin hydrolysis, absorbance 480 nm, 0.0001% Triton; Potency, µM (doses to about 57.1 µM), for inactives: at the top dose activity change, negative = inhibition, usual class: inhibitors;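 note: plate controls were no compound for no effect and no enzyme for full effect; nearly all actives have a fitted effect of over 20% in size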
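AmpC (5.3 nM in the dispensed reagent) in 20 mM phosphate pH 7.0 with 0.01% (detergent screen) or 0.0001% Triton X-100 was preincubated with compounds for 15 min at room temperature. Nitrocefin was then added from an 800 uM solution, and hydrolysis was followed at 480 nm.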
Pf growth 48h – inhibits P. falciparum growth in the first generation, 48 h. P. falciparum luciferase growth in erythrocytes, 48 h. actives 5.9% (n = 310,000). Potency, µM (series often up to 28.7 µM), inactives show at the highest dose activity change, negative = inhibition, hits mostly inhibitors
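Growth was read as firefly luciferase luminescence after a 48 h, 37 C, 5% CO2 exposure of compounds to reporter-bearing P. falciparum cultures (0.1% parasitemia, 2% hematocrit final) in Albumax-supplemented RPMI 1640.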
Starred values were filed as active, the others as inactive; ? = inconclusive; · = no result given; ! = a repeat was not active. Calls come from the whole dose curve; as a rule, active = well fitted curve in the direction sought with a large enough effect; inconclusive = small, poorly fitted or top-dose-only effect, or another doubt; inactive = no such curve, though single readings can be large; an effect the other way counts as inactive or inconclusive. Unless noted, % is set by controls: 0 for no effect and ±100 for the full control effect; potency is the fitted concentration of half-maximal effect.

SMILES	Pf growth 96h	AMA1 RON2 block	HCV inh	AmpC detergent	AmpC inh no detg	Pf growth 48h
CCC(CC)N1CCN(C(=O)c2cccc(Cl)c2)CC1	13µM*	-26%	-7%	-14%	-37%	16%
O=C(Nc1ccc(Cn2cccn2)cc1)c1ccc(COc2ccccc2Br)cc1	12µM*	-18%	13µM*	?	-12%	-30%
CCc1ccc(C2c3c(oc4ccc(C)cc4c3=O)C(=O)N2c2nc(C)c(C)s2)cc1 (configuration not stated)	·	·	·	21%	·	·
Nc1nc(Nc2ccc(Cl)cc2)nc2ccccc12	?	-16%	-8%	2%	-32%	·
CCN(CC)S(=O)(=O)c1nnc(NC(=O)COc2cccc(C)c2)s1	·	·	·	-1%	·	·
CCN(CC)C(=O)CSc1nc2c(sc(=S)n2-c2ccccc2)c(=O)n1-c1ccc(OC)c(OC)c1	8%	0%	?	-2%	189%	4.7µM*
O=C(CSc1nc2c(c(=O)n1-c1ccc(F)cc1)SCC2)Nc1ccc2c(c1)OCO2	·	-13%	-4%	·	·	·
O=C(Nc1nc2c(Cl)cccc2s1)c1ccc(S(=O)(=O)N2CCc3ccccc32)cc1	·	·	·	-1%	·	·
CCCC(C)NC(=O)COc1ccc(S(=O)(=O)c2ccc(OCC(=O)NC(C)CCC)cc2)cc1 (configuration not stated)	?	-1%	-18%	-7%	196%	12µM*
CCOc1ccc(CCNC(=O)COC(=O)CNS(=O)(=O)c2ccc(NC(C)=O)cc2)cc1OCC	8.3µM*	-15%	-16%	0%	57%	?
Cc1cccc(COC[C@H](Cc2ccccc2)N2CCN(C(=O)c3cccc(Cl)c3)CCC2=O)c1	·	-4%	·	·	·	·
O=S(=O)(c1cccc(S(=O)(=O)N2CCC(Cc3ccccc3)CC2)c1)N1CCOCC1	?	-16%	-15%	-1%	122%	-28%
COc1cc(OC)cc(C(=O)Nc2cccc(C(C)=O)c2)c1	-19%	4%	-17%	-3%	-6%	?
CC1CN(CCOc2ccccc2C(C)C)CC(C)O1 (configuration not stated)	?	20µM*	0%	-5%	31%	6%
CCOC(=O)c1[nH]c(C)c(C(=O)N2CCN(c3ccc(F)cc3)CC2)c1C	-9%	10%	-8%	2%	97%	?
O=C(COc1ccccc1F)NC1CC(=O)N(c2ccc3c(c2)OCCO3)C1 (configuration not stated)	·	·	·	2%	·	·
Cc1cccc(Cn2c(=O)n(CCCC(=O)NCc3ccccc3Cl)c(=O)c3ccccc32)c1	·	·	·	-6%	·	·
CCc1ccccc1-n1ncc(C(=O)Nc2ccccc2OC)c1C	13µM*	1%	-17%	-1%	43%	12µM*
O=Cc1cccn1-c1cccc([N+](=O)[O-])c1	2.6µM*	9%	-18%	3%	2%	78%
CCCn1c(O)c(N=NC(=O)c2cccnc2)c2cc(Br)ccc21	5.9µM*	2%	?	5%	-26%	5.9µM*
CC(=O)Nc1ccc(S(=O)(=O)N2CCN(C(=O)c3ncoc3-c3cccc(F)c3)CC2)cc1	-1%	47%	?	2%	6%	-5%
Cn1cc(NC(=O)c2cc(NC(=O)c3cc(NC=O)cn3C)cn2C)cc1C(=O)NCCC(=N)N	?	·	·	0%	-6%	3.4µM*!
O=C(Cc1ccc(F)cc1)NCc1nc2cccnc2n1Cc1ccc(F)cc1	·	·	·	4%	·	·
CC(C)(C)OC(=O)NCCCCCNC(=O)c1[nH]cnc1C(=O)NC1CCN(C(=O)OC(C)(C)C)CC1	2.1µM*	93%	?	3%	191%	9.3µM*
Cc1ccc(Cl)c(NC(=O)CSc2cccc[n+]2[O-])c1Cl	·	-8%	8%	·	-9%	·
SMILES	Pf growth 96h	AMA1 RON2 block	HCV inh	AmpC detergent	AmpC inh no detg	Pf growth 48h
COc1ccc(CNc2nc(=S)[nH]c3cc(OC)c(OC)cc23)cc1	-20%	74%	-4%	-1%	19%	-30%
CCOC(=O)CCCN1C(=O)CCn2nc(-c3cn(C)c4ccccc34)cc21	·	·	·	17%	·	·
N#Cc1nc(COc2ccccc2)oc1N1CCCC1	15%	-14%	-4%	-6%	-8%	-27%
COc1ccc(S(=O)(=O)N(CC(=O)Nc2ccccc2Cl)Cc2ccccc2)cc1	·	·	·	6%	·	·
O=C1NCCCC1C(=O)N1CCN(C(=O)C2CCCNC2=O)CC1 (configuration not stated)	-22%	·	·	?	0%	12µM*
CCN1CCN(Cc2cccc(Oc3ccc(Cl)cc3)c2)CC1	·	-17%	13µM*	3%	58%	-22%
COc1ccc(C2CCCN2CC(O)COc2ccccc2C(C)C)cc1 (configuration not stated)	13µM*	-3%	?	-1%	88%	12µM*
Oc1cccc(Nc2ncnc3sc4c(c23)CCCC4)c1	·	·	·	-3%	·	·
O=C(COC(=O)c1ccc(O)cc1O)NC1CCS(=O)(=O)C1 (configuration not stated)	-23%	1%	14%	-12%	-5%	-5%
COc1cc(-c2nc(-c3ccc4c(c3)[nH]c(=O)n4C)no2)cc(OC)c1OC	·	·	·	4%	·	·
CCCc1nnc(NC(=O)Cc2coc3ccc(C)cc23)s1	·	·	·	4%	·	·
